Most compounds without a hit are left out; they make up all but 11% or so of the library.
HPGD block = qHTS Assay for Inhibitors of HPGD (15-Hydroxyprostaglandin Dehydrogenase); purified HPGD, NADH fluorescence kinetic, PGE2 substrate; Potency, µM, inactives show at the highest dose activity change, negative = inhibition, most hits filed as inhibitors; 4.3% of 150,000 active; AID 894, 2007; active means well fitted inhibition curve with a large enough effect, not every such curve was filed as active; inconclusive means small, poorly fitted or top-dose-only effect, or another doubt; inactive means no such curve, though single readings can be large or run the other way; further: potency means the concentration at half of the fitted maximal effect; on the % scale 0 is the no-effect control and ±100 the full control effect
Target sequence (P15428 whole entry, looked up): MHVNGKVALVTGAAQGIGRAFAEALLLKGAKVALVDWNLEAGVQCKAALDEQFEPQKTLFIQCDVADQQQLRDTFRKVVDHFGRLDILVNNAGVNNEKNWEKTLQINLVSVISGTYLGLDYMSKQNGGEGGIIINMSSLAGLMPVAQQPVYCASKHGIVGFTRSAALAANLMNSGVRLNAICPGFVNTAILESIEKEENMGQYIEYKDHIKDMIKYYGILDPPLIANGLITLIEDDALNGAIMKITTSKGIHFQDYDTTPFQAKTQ
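20 nM HPGD preincubated 15 min at room temperature with compound in 50 mM Tris-HCl pH 8, 0.01% Tween 20. Started with 1 mM NAD+ and 30 uM prostaglandin E2; NADH fluorescence (360/450 nm) read 5 times over 30-s intervals, last minus first.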
ALDH1A1 inh = qHTS Assay for Inhibitors of Aldehyde Dehydrogenase 1 (ALDH1A1) | Potency, µM (highest dose often 75.3 µM), without a hit: at the highest dose activity, negative = inhibition, actives largely listed as inhibitors | 7.3% of 220,000 active | Purified ALDH1A1, NADH fluorescence, propionaldehyde substrate | Aldehyde dehydrogenase 1A1 (Homo sapiens), P00352; active means well fitted inhibition curve with a large enough effect, not every such curve was filed as active; inconclusive means small, poorly fitted or top-dose-only effect, or another doubt; inactive means no such curve, though single readings can be large or run the other way;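 further: potency means the concentration at half of the fitted maximal effect; plate controls were no enzyme wells and a reference inhibitor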
PNC inhibitor = High Content Assay for Compounds that inhibit the Assembly of the Perinucleolar Compartment; PC3M PTB-GFP, PNC prevalence imaging, 16 h; stronger effect = lower value; 3.1% of 140,000 active; activity change (PNC), negative = inhibition, % at 10 µM;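 active means readout at or below -70, meaning at least 70% loss of cells showing the perinucleolar compartment, a nuclear body marking cancer cells; inconclusive means readout between -30 and a set limit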;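 further: plate controls were DMSO wells for no effect and camptothecin positive control wells for full effect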
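PC3M cells stably expressing PTB-GFP, 750–1000 cells/well, treated 16 h at 37 °C with compound (23 nl of library stock), in duplicate. After paraformaldehyde fixation and Hoechst stain, imaged at 20x; PNC prevalence scored by image analysis.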
HTT cytoprotect = qHTS Multiplex Assay to Identify Dual Action Probes in a Cell Model of Huntington: Cytoprotection (ATP); Potency, µM (series often up to 56.4 µM), for inactives: cytoprotection (ATP increase), actives largely listed as activators; PC12 HTT-Q103 induced, cytoprotection, ATP luminescence, 40 h; 0.14% of 230,000 active; further: potency means the concentration at half of the fitted maximal effect; % of control where 0% means no effect; nearly all actives have a fitted effect of over 45% in size
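Stable PC12 Q103-GFP cells in serum-supplemented, phenol red-free DMEM; induction by tebufenozide at 100 nM final; compound dose series; cell viability quantified luminescently from ATP.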
HttQ103 aggreg = qHTS Multiplex Assay to Identify Dual Action Probes in a Cell Model of Huntington: Aggregate Formation (GFP); AID 1688, 2009; 1.1% of 220,000 active; Potency, µM (doses to about 46.1 µM), for inactives: at the highest dose activity change, negative = inhibition, most hits filed as inhibitors; PC12 HttQ103-GFP aggregates, Acumen cytometry, 40 h; further: potency means the concentration at half of the fitted maximal effect; on the % scale 0 is the no-effect control and ±100 the full control effect; nearly all actives have a fitted effect of over 60% in size
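Using laser scanning cytometry, GFP-positive aggregates were counted after lysis of PC12 cells induced with 100 nM tebufenozide to express HTT exon 1 Q103–GFP. Compounds were tested in titration.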
CBFb RUNX1 block = qHTS Assay for Compounds Blocking the Interaction Between CBF-beta and RUNX1 for the Treatment of Acute Myeloid Leukemia; AlphaScreen CBFb-His/RUNX1-biotin binding, biochemical; 230,000 tested, under 10 active; Runt-related transcription factor 1 (Homo sapiens) + Core-binding factor subunit beta …; Potency, µM (highest dose often 59.8 µM), for inactives: top-dose activity, negative = inhibition, most hits filed as inhibitors; further: % of control where 0% means no effect
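AlphaScreen proximity signal reports loss of binding between His-tagged CBF-beta and biotin-labelled RUNX1, each at 30 nM. Proteins are pre-associated for 20 minutes, compounds added for 15 minutes, then beads for 90 minutes, all at ambient temperature.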
* marks the source's active call; other numbers are inactive results; ? = inconclusive; . = not tested or not shown; [ ] = dose if it differs, or a comment. Unless noted, the call rests on the fitted dose curve; in most records, active means well fitted curve in the direction sought with a large enough effect; inconclusive means small, poorly fitted or top-dose-only effect, or another doubt; inactive means no such curve, though single readings can be large; an effect the other way counts as inactive or inconclusive.

SMILES	HPGD block	ALDH1A1 inh	PNC inhibitor	HTT cytoprotect	HttQ103 aggreg	CBFb RUNX1 block
COc1ccc(S(=O)(=O)N[C@H](C(=O)N2CC[C@@]3(O)CCCC[C@H]3C2)c2ccccc2)cc1	-1%	13µM*	22	-1%[0.074 µM]	-4%	0%
Cc1sc2nc(CN3CCOCC3)[nH]c(=O)c2c1-c1ccccc1	1%	-19%	-110*	.	11%	7%
COC(=O)c1ccc(NC(=O)CNc2ccccc2)cc1	.	22µM*	.	-12%[10 µM]	-1%[9.22 µM]	-1%
CC(C)C(C(=O)NCC1CCCO1)N(Cc1ccco1)C(=O)CNS(=O)(=O)c1ccc(F)cc1 (configuration not stated)	-1%	10%	-19	-12%	12%	1%
Cc1nc(NC(=O)c2oc3ccccc3c2C)sc1C(=O)N(C)C	32µM*	-10%	10	-12%[1.9 µM]	-8%	8%
O=c1/c(=C\c2cccnc2)sc2nc3ccccc3n12	-7%	2%	2	-2%	-7%	13%
COc1ccc2c(c1)O[C@H](c1ccc3c(c1)OCO3)[C@@H](OC(=O)NCCOc1ccccc1)C2=O	4%	?	.	9%	.	6%
CCC(=O)OCCNc1cc(Sc2nc3ccccc3s2)c2nonc2c1[N+](=O)[O-]	3.2µM*	8.9µM*	16	-151%	?	-1%
CSc1cccc(CN2CCN(CCC(C)C)C(CCO)C2)c1 (configuration not stated)	.	9%	.	-31%	-20%	-2%
CCOC(=O)N/N=C1/C[C@@H](O)[C@@H](O)[C@@H]2[C@@H]3C(=O)N(C[C@@H]4CCCO4)C(=O)[C@H]3CC[C@@H]12	.	18%[13.5 µM]	.	-49%[10 µM]	.	-5%[13.1 µM]
O=C(O)c1ccc(C(=O)O)c(C(=O)Nc2ccc3c(c2)Cc2ccccc2-3)c1	3.2µM*	?	.	-4%[10 µM]	.	.
O=C(c1cnn2c(C(F)(F)F)cc(-c3ccc4c(c3)OCO4)nc12)N1CCCC1	4.5µM*	0%	14	-28%[10 µM]	8%	2%
C=CCn1c(=O)n(CCOC)c(=O)c2sc3ccccc3c21	?	?	-25	17%[10 µM]	22µM*	5%
CS(=O)(=O)N1CCN(c2ccc([N+](=O)[O-])cc2C(F)(F)F)CC1	.	.	.	-1%[10 µM]	-27%[9.22 µM]	7%
C/C(=N\NC(=O)c1ccccc1)c1cc2cc([N+](=O)[O-])ccc2oc1=O	25µM*	-15%	?	9%[10 µM]	?	-7%
O=C1c2sc3nc4c(c(=O)n3c2C(=O)N1c1ccccc1)CCC4	.	?	?	0%	2%	4%
COc1ccc(OC)c(N2Cc3ccccc3C2)c1	-18%	-19%	?	-11%[10 µM]	8%	9%
CC(=O)N(CN1C(=O)c2ccccc2C1=O)c1ccccc1	-11%	?	-3	13%	8%	-7%
CCc1ccc2[nH]c(=O)c(C(c3nnnn3CCOC)N3CCN(c4ccccc4)CC3)cc2c1 (configuration not stated)	-5%	11µM*	-16	2%[10 µM]	13%	-15%
O=C(CC(c1ccccc1)c1ccccc1O)NCc1ccccc1Cl (configuration not stated)	16µM*	-4%	?	-21%[10 µM]	-23%	-5%
Cn1c(=O)c2c(ncn2CCCc2ccccc2)n(C)c1=O	3%	-8%	-89*	0%[10 µM]	-6%	0%

Compound activity deposited in PubChem BioAssay by National Center for Advancing Translational Sciences (NCATS).
